Values joined by “and” are separate entries in the source; they are usually repeats but may differ in a detail not shown here. Equal entries are not always repeated. Results filed as inconclusive are left out. Active and inactive are the calls of the source. Calls follow the shape of the dose curve; as a rule, active = well fitted activation curve with a large enough effect; inconclusive = small, poorly fitted or top-dose-only effect; inactive = no such curve, though single readings can be large or run the other way.
Molecular target: Cellular tumor antigen p53 (Homo sapiens) (UniProt P04637)
Sequence (P04637 whole entry, looked up): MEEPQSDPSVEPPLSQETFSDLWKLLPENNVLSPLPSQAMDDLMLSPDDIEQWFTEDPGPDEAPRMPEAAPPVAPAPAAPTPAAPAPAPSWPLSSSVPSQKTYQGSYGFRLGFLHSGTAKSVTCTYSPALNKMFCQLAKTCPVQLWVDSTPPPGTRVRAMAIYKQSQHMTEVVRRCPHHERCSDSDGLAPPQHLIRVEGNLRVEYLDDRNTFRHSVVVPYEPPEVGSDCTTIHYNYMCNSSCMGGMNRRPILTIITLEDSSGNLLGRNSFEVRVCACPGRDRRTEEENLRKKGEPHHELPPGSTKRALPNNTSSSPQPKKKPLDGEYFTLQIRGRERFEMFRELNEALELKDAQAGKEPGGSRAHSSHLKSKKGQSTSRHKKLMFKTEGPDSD
Test: Primary qHTS for small molecule compounds that upregulate eGFP-tagged delta133p53alpha (in N-terminal) cells. (AID 2060322); also: nearly all actives have a fitted effect of over 75% in size;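 as to activation: series mostly up to about 56 µM; 0% = DMSO vehicle and 100% = reference activator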
Settings: NCI-H358 eGFP-delta133p53alpha fluorescence, 24 h; activation: hits give high values
How it was run: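 NCI-H358 cells pre-induced 24 h with 10 ng/ml doxycycline to express N-terminal eGFP-delta133p53alpha, then dosed 24 h at 37C without doxycycline; fixed, Hoechst-stained, GFP intensity by laser scanning cytometry, normalized to DMSO (0%) and 57.5 uM 5-azacytidine (100%).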
Potency is read from the fitted curve at half-maximal effect.

Row | Compound | activation | Potency
1 | Clc1ccc(-c2nc3sccn3c2C=NOCc2ccc(Cl)c(Cl)c2)cc1 | -15.4% (inactive) | –
2 | O=C(O)C(S)C(S)C(=O)O (stereo not given) | -37.9% (inactive) | –
3 | COc1cc(C(=S)N2CCOCC2)ccc1O | -10.7% (inactive) | –
4 | NC(=O)c1ncn([C@@H]2O[C@H](CO)[C@@H](O)[C@@H]2O)n1 | -6.05% (inactive) | –
5 | Cc1sccc1Br | 7.53% (inactive) | –
6 | COc1cc([C@@H]2c3cc4c(cc3[C@@H](O[C@@H]3O[C@@H]5CO[C@@H](c6cccs6)O[C@@H]5[C@H](O)[C@@H]3O)[C@H]3COC(=O)[C@H]23)OCO4)cc(OC)c1O | -12.2% (inactive) | –
7 | O=C(O)c1ccccc1OP(=O)(O)O | -6.21% (inactive) | –
8 | O=C(O)CCC(=O)OC[C@@H](NC(=O)C(Cl)Cl)[C@H](O)c1ccc([N+](=O)[O-])cc1 | 15.1% (inactive) | –
9 | COc1cc(C(=S)N2CCOCC2)cc(OC)c1OC | -16.4% (inactive) | –
10 | CC(C)[N+](C)(C)CC(O)COc1cccc2ccccc12 (stereo not given) | -17.5% (inactive) | –
11 | O=C1OC(c2ccc(O)cc2)(c2ccc(O)cc2)c2ccccc21 | 10.7% (inactive) | –
12 | CN1C(C)(C)CCCC1(C)C | 0% (inactive) | –
13 | Nc1ccc([N+](=O)[O-])c(C(F)(F)F)c1 | -10.7% (inactive) | –
14 | CC(=O)ON=C1C(c2c(O)[nH]c3cc(Br)ccc23)=Nc2ccccc21 | 53.3% (inactive) | –
15 | CCC(=O)O[C@]1(C(=O)CO)CC[C@H]2[C@@H]3CCC4=CC(=O)CC[C@]4(C)[C@@H]3CC[C@@]21C | 38% (inactive) | –
16 | O[C@@H]1CO[C@H]2[C@@H]1OC[C@@H]2O | -14.2% (inactive) | –
17 | CCCc1ncc(C[n+]2ccccc2C)c(N)n1 | 13.4% (inactive) | –
18 | Cc1cccc(Nc2ccncc2S(=O)(=O)NC(=O)NC(C)C)c1 | 14.1% (inactive) and -1.67% (inactive) | –
19 | CC=C1NC(=O)[C@H]2CSSCCC=C[C@H](CC(=O)N[C@H](C(C)C)C(=O)N2)OC(=O)[C@H](C(C)C)NC1=O | 27.9% (inactive) | –
20 | OC[C@H]1O[C@@H](n2cnc3c2NC=NC[C@@H]3O)C[C@H]1O | -21% (inactive) | –

Row | Compound | activation | Potency
21 | CC(=O)[C@@]1(O)CC[C@H]2[C@@H]3C[C@H](C)C4=CC(=O)C=C[C@]4(C)[C@@]3(F)[C@@H](O)C[C@@]21C | -11.7% (inactive) | –
22 | CC1(C)SCCN(S(=O)(=O)c2ccc(OCC#CCO)cc2)[C@@H]1C(=O)NO | 9.74% (inactive) | –
23 | NC1=N[C@@]2(c3cc(NC(=O)c4ccc(F)cn4)ccc3F)COC[C@@H]2CS1 | 87.4% (inactive) | –
24 | Nc1ccc(C(=O)OCC(O)CO)cc1 (stereo not given) | 6.21% (inactive) | –
25 | CCN(CCCCOC(=O)c1ccc(OC)c(OC)c1)C(C)Cc1ccc(OC)cc1 (stereo not given) | -6.69% (inactive) | –
26 | CC(C)N(CCCNC(=O)Nc1ccc(C(C)(C)C)cc1)C[C@H]1O[C@@H](n2cc(Br)c3c(N)ncnc32)[C@H](O)[C@H]1O | -20.1% (inactive) | –
27 | O=C(Nc1ncc(SCCN2CCCC2)s1)[C@]1(c2ccc(S(=O)(=O)C3CC3)cc2)C[C@@H]1C1CCCCC1 | 26.3% (inactive) | –
28 | CCCCCCCCOc1ccccc1C(=O)Nc1ccc(C(=O)OCC[N+](C)(CC)CC)cc1 | -5.01% (inactive) | –
29 | CCN(CC)CCOC(=O)C(c1ccccc1)C1CCCCC1 (stereo not given) | 14.2% (inactive) | –
30 | CC[C@H](c1ccc(O)cc1)[C@@H](CC)c1ccc(O)cc1 | – | 12.3 µM (active)
31 | Nc1ccc(S(=O)(=O)Nc2ncccn2)cc1 | -6.74% (inactive) | –
32 | CCCC(=O)O[C@]1(C(=O)CC)CC[C@H]2[C@@H]3CCC4=CC(=O)CC[C@]4(C)[C@H]3[C@@H](O)C[C@@]21C | -20.9% (inactive) | –
33 | CNC(=O)c1c(I)c(NC(C)=O)c(I)c(C(=O)O)c1I | -8.47% (inactive) | –
34 | CCN(CCCc1ccccc1)CCCc1ccccc1 | -1.67% (inactive) | –
35 | O=C(NCC(=O)N1CCCCC1)Nc1ccc2nnsc2c1 | -6.7% (inactive) | –
36 | Nc1ccc(C(=O)N2CC3CC(CN(Cc4ccccc4)C3)C2)cc1 | -6.21% (inactive) | –
37 | Cc1nc(-c2ccc(Cl)cc2)oc1COC(C)(C)C(=O)O | 1.67% (inactive) | –
38 | CCN[C@H]1CN(CCCOC)S(=O)(=O)c2sc(S(N)(=O)=O)cc21 | 13% (inactive) | –
39 | O=C(O)CCCc1ccccc1 | 20.9% (inactive) | –
40 | Nc1c(CC(=O)O)cccc1C(=O)c1ccc(Br)cc1 | -3.95% (inactive) | –
